# Data published in PubChem BioAssay (NCI).
# The panel holds about 83,000 compounds, 20% with a hit somewhere; the sample as a whole holds those more often.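 Negative percent growth values reflect cell death: -40 means 40% of the cells present at the start died, and -100 means all died.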 Values without a mark were called inactive. Active and inactive are the calls of the source. How the source made its calls: active means growth percent below 10; inactive means the rest.
# Experiments:
# Test in all cases: NCI-60 one-dose screen, 48 h (100 = growth as untreated, 0 = no growth, -100 = all killed)
# Conditions in all cases: 10 µM unless noted
# DU-145 prostate = tested on: DU-145 prostate
# K-562 leukemia = tested on: K-562 leukemia
# MALME-3M melanoma = tested on: MALME-3M melanoma
# MDA-MB-231 breast = tested on: MDA-MB-231 breast
# RXF 393 renal = tested on: RXF 393 renal
# SF-268 CNS = tested on: SF-268 CNS
# SF-295 CNS = tested on: SF-295 CNS
# SF-539 CNS = tested on: SF-539 CNS
# UACC-257 melanoma = tested on: UACC-257 melanoma
# M14 melanoma = tested on: M14 melanoma
Structure (SMILES),growth (DU-145 prostate),growth (K-562 leukemia),growth (MALME-3M melanoma),growth (MDA-MB-231 breast),growth (RXF 393 renal),growth (SF-268 CNS),growth (SF-295 CNS),growth (SF-539 CNS),growth (UACC-257 melanoma),growth (M14 melanoma)
C/C=C(\C)C(=O)N[C@H]1C(O)C[C@]2(C)C3CC[C@@]4(C)C(CC[C@@H]4C(C)N(C)C)C3CCC2C1O (stereo not given in full),74.6%,0.455% (active),17.1%,65.2%,81%,13.6%,105%,7.02% (active),14.6%,-14.1% (active)
COc1cc(C2C(C(=O)OCc3ccccc3)=C(C)NC(C)=C2C(=O)OCc2ccccc2)cc(OC)c1OC,53.9%,20.3%,18%,31.9%,-18.5% (active),37.6%,15.4%,41.3%,19.5%,21.9%
Cc1ccc(C(=O)c2ccc(CC(=O)NN3C(=O)c4ccccc4C3=O)n2C)cc1,108%,90.9%,101%,93.9%,102%,95.8%,98.6%,97.3%,100%,104%
CCOC(=O)c1c(C)c2c(n1Cc1ccccc1)CSCC2=O,30.8% [100 µM],18.6% [100 µM],-16.3% [100 µM] (active),-2.2% [100 µM] (active),17.1% [100 µM],21.4% [100 µM],3.06% [100 µM] (active),-23.7% [100 µM] (active),21.9% [100 µM],-16% [100 µM] (active)
O=C(N/N=C\c1cccc([N+](=O)[O-])c1)N/N=C/c1cccc([N+](=O)[O-])c1,116%,99.4%,109%,100%,106%,102%,106%,111%,97.4%,113%
O=C(O)COc1ccc(Cl)c(Cl)c1,126%,109%,124%,115%,108%,117%,103%,104%,104%,112%
CCN(CC)c1ccc(CNc2cc(C)nc3ccccc23)cc1,77.8%,31%,69.8%,66.6%,68.8%,87.7%,50.9%,74.7%,62.5%,64.8%
O=C(Nc1ncc(Cc2cc(C(F)(F)F)ccc2Cl)s1)c1cccs1,72.7%,10.7%,50.7%,77.8%,42.7%,63.9%,41%,79.7%,73.3%,49.3%
Cn1c(=O)c2[nH]c(SCC(=O)Nc3ccc(C(=O)/C=C/c4ccccc4Cl)cc3)nc2n(C)c1=O,102%,84.4%,112%,106%,105%,89.7%,90.5%,101%,86.1%,99.5%
O=C1/C(=C/c2ccc(O)c(O)c2)COc2ccc(-c3ccccc3)cc21,26.5%,15.3%,41.2%,12.9%,16.5%,49.4%,42.5%,9.83% (active),30.4%,45.9%
C/C(=N\O)c1ccc(NC(=O)CSc2nnc(-c3cc(-c4ccc(S(N)(=O)=O)cc4)nc4ccccc34)n2-c2ccccc2)cc1,80.3%,43%,80%,74.3%,83.9%,60.3%,92.2%,76.4%,87.3%,74.4%
CC1=CCC(OC(=O)C(C)(C)CC(O)(C(C)O)C(O)C2(C)C=CC(Cc3ccc(C(C)C)cc3)(C(C)C)CC2)(C(C)C)CC1 (stereo not given),107%,9.06% (active),92.2%,95.9%,97.8%,98.5%,97.1%,93.3%,98.7%,96.1%
Nc1nc(N)c2c(n1)NC(c1cccc(Nc3ccnc4cc(C(F)(F)F)ccc34)c1)CC(c1ccc(Br)cc1)=N2 (stereo not given),71.2%,10.5%,53.6%,57.3%,40.7%,61.4%,52%,83.9%,71.5%,42.9%
Cc1cc(Nc2ccc(C(=O)N3CCCC3)cc2)nc(NCCCNc2ccnc3cc(Cl)ccc23)n1,91.5%,33.9%,54.8%,48.3%,101%,67.8%,103%,65%,105%,82.5%
